Test results: the supplement of paper PMC10849652
The full data set covers some 7,900 targets. This sample favours those with a hit. About 0.6% of all pairs of compound and target were hits. Values without a mark were called inactive.

Key:
Test in all cases: log2 fold change, soluble protein after heating vs DMSO (PISA); higher = thermal stabilisation; K562 cells, 10 uM, 30 min; active = over 0.2 and 3.5 SD of the protein, either way, in both replicates (recomputed)
[1] = compound: CN1CCN(CCOc2cc(OC3CCOCC3)c3c(Nc4c(Cl)ccc5c4OCO5)ncnc3c2)CC1 [saracatinib]
How it was run: (§1)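 K562 cells at 2×10^6 cells/mL were given 10 μM compound for 30 min. Aliquots then went through 3 min of heating across 48°C-58°C, were pooled, and were extracted in PBS with 0.5% NP-40 at 4°C, and the supernatant after 21,000xg for 90 min was quantified by TMTpro 16plex LC-MS/MS with channel sums equalised. Thermal stability relative to control samples, from duplicates, is given as log2 fold change.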

[2] = compound: CN1CCN(c2nc(C3=C(c4c[nH]c5ccccc45)C(=O)NC3=O)c3ccccc3n2)CC1 [sotrastaurin]
How it was run: as §1

[3] = compound: CN1CC[C@H](c2c(O)cc(O)c3c(=O)cc(-c4ccccc4Cl)oc23)[C@H](O)C1 [alvocidib]
How it was run: as §1

[4] = compound: CN1CCc2c(c3ccccc3n2Cc2ccc(C(=O)NO)cc2)C1 [Tubastatin A]
How it was run: as §1

[5] = compound: CNC(=O)C1=CC=CC=C1NC2=NC(=NC=C2Cl)NC3=C(C=C(C=C3)N4CCOCC4)OC
How it was run: as §1

[6] = compound: CNC(=O)c1ccc(Nc2ncc(C(F)(F)F)c(NCc3nccnc3N(C)S(C)(=O)=O)n2)cc1 [defactinib]
How it was run: as §1

[7] = compound: CNCc1ccc(-c2[nH]c3cc(F)cc4c3c2CCNC4=O)cc1 [rucaparib]
How it was run: as §1

[8] = compound: CNc1nc(-c2ccc3c(N)n[nH]c3c2)cc(N2C[C@@H](C(=O)NC3CCCCC3)CC[C@H]2C)n1
How it was run: as §1

[9] = compound: COC(=O)N[C@@H](C)CNc1nccc(-c2cn(C(C)C)nc2-c2cc(Cl)cc(NS(C)(=O)=O)c2F)n1 [encorafenib]
How it was run: as §1

[10] = compound: COC(=O)[C@H](CCSC)NC(=O)C1=C(C=C(C=C1)NC[C@H](CS)N)C2=CC=CC=C2
How it was run: as §1

[11] = compound: COC1=CC=C(C=C1)CN2C=CC3=C2C=C(C=C3)C(=O)NO
How it was run: as §1

[12] = compound: CON(C)C(=O)N1N=C(c2cc(F)ccc2F)S[C@@]1(CCCN)c1ccccc1 [filanesib]
How it was run: as §1

[13] = compound: CO[C@H]1C[C@@H]2CC[C@@H](C)[C@@](O)(O2)C(=O)C(=O)N2CCCC[C@H]2C(=O)O[C@H]([C@H](C)C[C@@H]2CC[C@H](n3cnnn3)[C@H](OC)C2)CC(=O)[C@H](C)/C=C(\C)[C@@H](O)[C@@H](OC)C(=O)[C@H](C)C[C@H](C)/C=C/C=C/C=C/1C [zotarolimus]
How it was run: as §1

[14] = compound: COc1cc(C(=O)O)ccc1NC(=O)[C@@H]1N[C@@H](CC(C)(C)C)[C@](C#N)(c2ccc(Cl)cc2F)[C@H]1c1cccc(Cl)c1F [idasanutlin]
How it was run: as §1

[15] = compound: COc1cc(Nc2ncc3c(n2)-c2ccc(Cl)cc2C(c2c(F)cccc2OC)=NC3)ccc1C(=O)O [alisertib]
How it was run: as §1

[16] = compound: COc1cc2nc(-c3cc(F)ccc3O)nc(N[C@@H]3CNC[C@H]3C(C)(C)O)c2cc1OC
How it was run: as §1

[17] = compound: COc1cc2ncnc(Nc3ccc(F)c(Cl)c3)c2cc1OCCCN1CCOCC1 [gefitinib]
How it was run: as §1

[18] = compound: COc1cccc2cc(-c3nc([C@H]4CC[C@H](C(=O)O)CC4)n4ncnc(N)c34)[nH]c12
How it was run: as §1

[19] = compound: CS(=O)(=O)CCNCc1ccc(-c2ccc3ncnc(Nc4ccc(OCc5cccc(F)c5)c(Cl)c4)c3c2)o1 [lapatinib]
How it was run: as §1

[20] = compound: CS(=O)(=O)N1CCN(Cc2cc3nc(-c4cccc5[nH]ncc45)nc(N4CCOCC4)c3s2)CC1 [pictilisib]
How it was run: as §1

UniProt Q96T23, sequence (Q96T23 whole entry, looked up): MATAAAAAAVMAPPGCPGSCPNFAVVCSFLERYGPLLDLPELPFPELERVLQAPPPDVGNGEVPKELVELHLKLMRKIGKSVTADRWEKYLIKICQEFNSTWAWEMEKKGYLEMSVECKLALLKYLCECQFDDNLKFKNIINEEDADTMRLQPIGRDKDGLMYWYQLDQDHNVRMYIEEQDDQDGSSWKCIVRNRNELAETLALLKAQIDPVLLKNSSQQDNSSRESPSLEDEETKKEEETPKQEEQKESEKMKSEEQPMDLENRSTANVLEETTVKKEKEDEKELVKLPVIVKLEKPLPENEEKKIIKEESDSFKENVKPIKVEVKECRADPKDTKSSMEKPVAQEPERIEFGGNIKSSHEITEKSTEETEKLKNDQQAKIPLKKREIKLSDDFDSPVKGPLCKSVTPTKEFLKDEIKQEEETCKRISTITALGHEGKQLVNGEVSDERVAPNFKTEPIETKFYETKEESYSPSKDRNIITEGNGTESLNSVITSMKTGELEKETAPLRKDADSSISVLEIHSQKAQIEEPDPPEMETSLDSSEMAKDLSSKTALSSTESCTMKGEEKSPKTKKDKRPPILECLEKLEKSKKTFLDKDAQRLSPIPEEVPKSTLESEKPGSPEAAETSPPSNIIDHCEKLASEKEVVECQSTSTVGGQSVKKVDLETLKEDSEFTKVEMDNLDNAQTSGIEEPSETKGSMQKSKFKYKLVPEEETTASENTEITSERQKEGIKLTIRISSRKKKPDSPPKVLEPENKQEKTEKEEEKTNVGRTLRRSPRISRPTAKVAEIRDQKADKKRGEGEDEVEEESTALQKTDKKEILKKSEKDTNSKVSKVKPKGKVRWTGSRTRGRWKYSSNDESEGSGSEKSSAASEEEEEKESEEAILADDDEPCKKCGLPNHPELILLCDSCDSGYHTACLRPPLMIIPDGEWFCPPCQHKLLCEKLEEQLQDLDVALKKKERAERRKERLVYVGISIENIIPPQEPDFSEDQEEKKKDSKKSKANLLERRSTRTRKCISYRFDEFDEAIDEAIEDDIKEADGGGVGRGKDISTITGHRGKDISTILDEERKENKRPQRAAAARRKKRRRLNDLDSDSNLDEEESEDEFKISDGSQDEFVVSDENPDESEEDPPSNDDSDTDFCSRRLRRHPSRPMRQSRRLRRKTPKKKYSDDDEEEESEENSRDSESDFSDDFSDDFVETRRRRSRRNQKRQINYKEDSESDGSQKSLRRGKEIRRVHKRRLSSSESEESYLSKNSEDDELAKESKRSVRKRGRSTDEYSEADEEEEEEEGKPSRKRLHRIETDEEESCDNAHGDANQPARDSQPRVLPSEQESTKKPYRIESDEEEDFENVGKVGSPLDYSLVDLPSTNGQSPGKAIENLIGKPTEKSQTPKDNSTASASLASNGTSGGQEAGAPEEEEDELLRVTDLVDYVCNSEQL
UniProt Q8WWV3, sequence (Q8WWV3 whole entry, looked up): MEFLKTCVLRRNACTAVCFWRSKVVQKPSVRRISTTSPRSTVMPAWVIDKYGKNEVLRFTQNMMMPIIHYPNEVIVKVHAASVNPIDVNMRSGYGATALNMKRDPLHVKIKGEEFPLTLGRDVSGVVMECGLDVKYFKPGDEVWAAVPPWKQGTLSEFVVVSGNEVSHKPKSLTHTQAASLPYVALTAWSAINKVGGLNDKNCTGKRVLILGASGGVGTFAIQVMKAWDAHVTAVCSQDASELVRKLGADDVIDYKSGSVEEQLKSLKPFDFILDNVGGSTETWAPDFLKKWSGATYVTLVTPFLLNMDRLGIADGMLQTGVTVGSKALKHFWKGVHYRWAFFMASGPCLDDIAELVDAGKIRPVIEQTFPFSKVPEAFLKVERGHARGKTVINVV
UniProt Q8TD22, sequence (Q8TD22 whole entry, looked up): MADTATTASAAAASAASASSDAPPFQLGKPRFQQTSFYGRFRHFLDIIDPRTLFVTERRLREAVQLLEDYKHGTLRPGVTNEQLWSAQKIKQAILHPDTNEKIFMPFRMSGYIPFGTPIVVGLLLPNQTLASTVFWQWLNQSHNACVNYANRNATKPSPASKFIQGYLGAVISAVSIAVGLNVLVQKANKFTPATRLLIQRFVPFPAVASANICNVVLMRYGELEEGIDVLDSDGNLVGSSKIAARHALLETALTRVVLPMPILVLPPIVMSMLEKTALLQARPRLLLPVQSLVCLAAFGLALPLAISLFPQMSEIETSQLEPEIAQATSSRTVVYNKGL
UniProt Q99643, sequence (Q99643 whole entry, looked up): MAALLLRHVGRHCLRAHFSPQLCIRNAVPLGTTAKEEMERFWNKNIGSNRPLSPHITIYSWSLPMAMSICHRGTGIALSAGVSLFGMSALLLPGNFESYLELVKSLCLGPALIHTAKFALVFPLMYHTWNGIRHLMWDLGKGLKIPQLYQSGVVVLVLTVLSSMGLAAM
UniProt Q96D15, sequence (Q96D15 whole entry, looked up): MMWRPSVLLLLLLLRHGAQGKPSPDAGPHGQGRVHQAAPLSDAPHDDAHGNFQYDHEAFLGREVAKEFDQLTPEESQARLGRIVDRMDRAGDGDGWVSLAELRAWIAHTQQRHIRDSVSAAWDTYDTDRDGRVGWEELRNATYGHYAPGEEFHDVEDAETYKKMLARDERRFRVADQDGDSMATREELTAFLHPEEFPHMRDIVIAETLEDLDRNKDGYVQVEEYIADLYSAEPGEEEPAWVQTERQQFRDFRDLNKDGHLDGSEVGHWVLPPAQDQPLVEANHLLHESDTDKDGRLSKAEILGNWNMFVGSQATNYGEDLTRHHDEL
UniProt Q86VR2, sequence (Q86VR2 whole entry, looked up): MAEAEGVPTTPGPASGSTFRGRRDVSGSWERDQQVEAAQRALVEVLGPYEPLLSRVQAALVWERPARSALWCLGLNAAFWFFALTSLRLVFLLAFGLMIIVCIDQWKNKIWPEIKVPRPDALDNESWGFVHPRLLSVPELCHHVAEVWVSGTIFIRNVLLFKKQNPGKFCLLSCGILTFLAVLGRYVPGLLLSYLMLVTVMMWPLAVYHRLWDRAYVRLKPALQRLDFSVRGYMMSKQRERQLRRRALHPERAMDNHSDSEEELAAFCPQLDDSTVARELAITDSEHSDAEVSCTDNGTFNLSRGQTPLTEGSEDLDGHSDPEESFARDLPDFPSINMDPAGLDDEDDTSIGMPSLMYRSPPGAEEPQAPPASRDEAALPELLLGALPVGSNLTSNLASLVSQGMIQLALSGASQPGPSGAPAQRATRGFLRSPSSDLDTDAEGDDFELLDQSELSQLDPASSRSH
UniProt O43818, sequence (O43818 whole entry, looked up): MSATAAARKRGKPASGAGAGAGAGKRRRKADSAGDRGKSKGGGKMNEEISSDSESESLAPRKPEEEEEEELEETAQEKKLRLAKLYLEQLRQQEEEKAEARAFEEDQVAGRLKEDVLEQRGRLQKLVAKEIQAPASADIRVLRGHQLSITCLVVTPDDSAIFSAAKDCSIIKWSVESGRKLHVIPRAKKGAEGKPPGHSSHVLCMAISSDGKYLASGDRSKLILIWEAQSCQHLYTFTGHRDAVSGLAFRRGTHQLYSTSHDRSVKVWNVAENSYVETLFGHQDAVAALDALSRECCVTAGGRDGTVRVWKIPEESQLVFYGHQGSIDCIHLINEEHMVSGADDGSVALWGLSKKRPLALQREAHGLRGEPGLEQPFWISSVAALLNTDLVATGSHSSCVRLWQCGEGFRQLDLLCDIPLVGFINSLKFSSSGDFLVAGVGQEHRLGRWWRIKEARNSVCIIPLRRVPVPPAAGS
UniProt Q14151, sequence (Q14151 whole entry, looked up): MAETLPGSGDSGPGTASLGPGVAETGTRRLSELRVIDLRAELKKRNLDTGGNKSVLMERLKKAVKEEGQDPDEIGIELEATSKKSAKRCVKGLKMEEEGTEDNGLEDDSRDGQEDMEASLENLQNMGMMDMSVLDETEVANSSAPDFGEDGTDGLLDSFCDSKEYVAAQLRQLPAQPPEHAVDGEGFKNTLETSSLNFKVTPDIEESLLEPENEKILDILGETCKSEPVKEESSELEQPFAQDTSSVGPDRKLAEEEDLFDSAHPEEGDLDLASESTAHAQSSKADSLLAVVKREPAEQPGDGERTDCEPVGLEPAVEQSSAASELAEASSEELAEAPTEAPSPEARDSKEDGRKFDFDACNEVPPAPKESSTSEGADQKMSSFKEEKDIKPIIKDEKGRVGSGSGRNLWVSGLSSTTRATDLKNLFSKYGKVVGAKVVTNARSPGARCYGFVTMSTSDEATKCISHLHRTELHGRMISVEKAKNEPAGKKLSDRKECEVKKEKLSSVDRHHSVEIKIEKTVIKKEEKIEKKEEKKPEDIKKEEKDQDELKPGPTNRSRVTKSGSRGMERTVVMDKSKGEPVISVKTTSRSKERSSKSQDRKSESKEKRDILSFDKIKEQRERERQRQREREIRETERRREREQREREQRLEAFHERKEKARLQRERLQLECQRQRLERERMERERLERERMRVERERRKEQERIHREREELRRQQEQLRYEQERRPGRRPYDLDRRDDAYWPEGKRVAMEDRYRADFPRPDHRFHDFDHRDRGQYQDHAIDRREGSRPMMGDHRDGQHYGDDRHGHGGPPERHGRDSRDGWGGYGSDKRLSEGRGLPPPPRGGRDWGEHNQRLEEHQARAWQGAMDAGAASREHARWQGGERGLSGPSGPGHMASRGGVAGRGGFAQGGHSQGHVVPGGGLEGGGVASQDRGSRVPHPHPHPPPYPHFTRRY

Target | log2 fold change [1] | log2 fold change [2] | log2 fold change [3] | log2 fold change [4] | log2 fold change [5] | log2 fold change [6] | log2 fold change [7] | log2 fold change [8] | log2 fold change [9] | log2 fold change [10] | log2 fold change [11] | log2 fold change [12] | log2 fold change [13] | log2 fold change [14] | log2 fold change [15] | log2 fold change [16] | log2 fold change [17] | log2 fold change [18] | log2 fold change [19] | log2 fold change [20]
SDHC (UniProt Q99643) | 0.074 | -0.201 | -0.006 | -0.134 | 0.04 | -0.062 | -0.012 | -0.159 | 0.029 | 0.159 | 0.088 | 0.088 | 0.094 | -0.238 | 0.023 | -0.107 | 0.042 | 0.04 | -0.081 | -0.006
SFXN5 (UniProt Q8TD22) | 0.106 | -0.014 | -0.098 | -0.053 | 0.019 | 0.017 | -0.043 | -0.038 | -0.053 | 0.045 | -0.104 | -0.007 | 0.025 | -0.172 | 0.027 | -0.019 | -0.013 | 0.035 | 0.017 | 0.061
RRP9 (UniProt O43818) | 0.08 | 0.044 | 0.057 | 0 | -0.069 | -0.075 | 0.019 | -0.094 | -0.005 | 0.042 | -0.011 | 0.143 | -0.059 | 0.171 | -0.14 | -0.061 | 0.027 | 0.047 | 0.037 | -0.04
RPS3 (UniProt P23396) | -0.03 | 0.031 | 0.201 | 0.094 | 0.082 | 0.208 | 0.097 | 0.04 | 0.045 | 0.002 | -0.093 | 0.102 | -0.023 | 0.055 | -0.05 | -0.027 | -0.056 | -0.149 | 0.053 | -0.059
SIK3 (UniProt H0Y4E8) | 0.027 | 0.157 | -0.007 | 0.064 | -0.009 | -0.072 | 0.023 | -0.114 | 0.056 | 0.01 | -0.015 | 0.085 | -0.073 | -0.065 | -0.018 | 0.077 | -0.026 | 0.466 | 0.036 | -0.007
RETREG3 (UniProt Q86VR2) | 0.164 | 0.035 | -0.023 | 0.022 | 0.011 | -0.015 | 0.004 | -0.011 | -0.018 | 0.032 | -0.038 | -0.136 | -0.053 | -0.008 | 0.029 | -0.141 | 0.035 | 0.106 | 0.037 | 0.102
RSF1 (UniProt Q96T23) | 0 | -0.209 | -0.188 | 0.181 | 0.035 | -0.407 (active) | 0.026 | 0.048 | 0.029 | -0.086 | 0.267 | -0.078 | 0.023 | -0.147 | -0.067 | -0.018 | 0.037 | -0.17 | 0.004 | 0.114
RAVER1 (UniProt E9PAU2) | -0.086 | -0.376 | -0.624 | 0.413 | -0.069 | -0.322 | -0.186 | -0.087 | 0.105 | -0.065 | 0.032 | -0.244 | 0.258 | 0.024 | 0.372 | -0.898 | 0.082 | -0.099 | 0.049 | -0.002
RUFY3 isoform 3 (UniProt Q7L099) | -0.054 | -0.036 | -0.133 | 0 | -0.029 | -0.028 | 0.105 | -0.255 | -0.017 | -0.059 | -0.06 | 0.053 | 0.003 | -0.108 | 0.155 | 0.045 | 0.08 | -0.122 | -0.01 | 0.018
SEC24A (UniProt O95486) | 0.002 | -0.055 | -0.071 | 0.03 | 0.032 | -0.013 | 0.002 | -0.033 | 0.091 | -0.009 | 0.029 | -0.083 | 0.033 | -0.087 | -0.002 | -0.004 | -0.028 | -0.016 | -0.021 | -0.077
RTN4IP1 (UniProt Q8WWV3) | -0.264 | 0.43 | -0.27 | 0.611 (active) | -0.066 | -0.157 | -0.178 | -0.069 | 0.02 | 0.007 | 0.206 | -0.081 | 0.097 | 1.17 (active) | -0.22 | -0.013 | 0.125 | 0.256 | 0.003 | -0.003
SERINC3 (UniProt Q13530) | 0.002 | 0.119 | 0.134 | -0.06 | -0.043 | -0.016 | 0.006 | -0.216 | -0.017 | -0.065 | -0.015 | -0.222 | -0.062 | 0.136 | 0 | -0.17 | -0.069 | 0.042 | -0.181 | 0.181
RCN3 (UniProt Q96D15) | 0.033 | 0.107 | -0.133 | 0.153 | -0.076 | 0.096 | 0.038 | -0.309 | 0.054 | 0.087 | -0.065 | 0.054 | -0.068 | -0.122 | 0 | 0.043 | 0 | 0.132 | -0.025 | 0.087
SAFB2 (UniProt Q14151) | -0.055 | -0.028 | 0.149 | -0.048 | -0.022 | 0.144 | 0.1 | -0.067 | 0.029 | -0.005 | -0.044 | 0.409 (active) | 0.017 | 0.085 | -0.045 | -0.046 | 0 | -0.037 | 0.048 | -0.032
RPL38 (UniProt P63173) | -0.018 | 0.01 | 0.088 | 0.014 | 0.027 | 0.126 | 0.093 | 0.044 | 0.003 | 0.037 | -0.109 | 0 | -0.007 | 0.055 | -0.064 | 0.061 | -0.074 | -0.171 | 0.05 | -0.053
RPS9 (UniProt P46781) | -0.044 | -0.015 | 0.237 | 0.119 | 0.083 | 0.226 | 0.108 | 0.095 | 0.118 | -0.027 | -0.036 | 0.237 | 0.032 | 0.098 | -0.101 | -0.083 | -0.055 | -0.211 | 0.084 | -0.195
